Rab9 promoter act – activators of Rab9 promoter | Huh7 Rab9 promoter-luciferase reporter, luminescence, 24 h | Potency, µM (titrated, usually from 9.22 µM), without a hit: at the highest dose activation, negative = inhibition, hits mostly activators | 320,000 compounds, 2.8% hits; also: % of control where 0% means no effect; nearly all actives have a fitted effect of over 60% in size
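Luminescence read-out: Huh7 cells stably expressing Rab9-luciferase, treated 24 h with compound at 37 °C, then lysed with luciferase reagent for 10 min at ambient before reading.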
ELG1 genotoxic – genotoxicity induction in ELG1-luciferase HEK293T cells; AID 504466; Potency, µM (top dose mostly 46 µM), inactives show at the highest dose activity change, positive = activation, hits mostly activators; 330,000 compounds, 1.3% hits; HEK293T ELG1-luciferase reporter, luminescence, 16 h; also: % of control where 0% means no effect; nearly all actives have a fitted effect of over 60% in size
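HEK293T cells expressing luciferase-tagged ELG1 were exposed to compound or DMSO vehicle for 16 hr at 37 °C and 5% CO2. Luciferase activity was then measured with ONE-Glo after 30 min at room temperature.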
NPC1 prom act – NPC1 promoter activation | AID 485313 | Huh7 NPC1 promoter luciferase reporter, 24 h | Potency, µM (highest dose often 9.22 µM), without a hit: top-dose activation, usual class: activators | 320,000 compounds, 2.4% hits; also: % of control where 0% means no effect; nearly all actives have a fitted effect of over 60% in size
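Stable NPC1-promoter luciferase Huh7 line; cpd (DMSO) 24 h, 37 °C, 5% CO2; Amplite luciferase reagent 10 min RT; luminescence readout. qHTS format.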
FLuc counter – firefly luciferase modulation, counter-screen for miR-21 project; P08659; purified FLuc, Km substrates, luminescence inhibition; Potency, µM (series often up to 57.5 µM), for inactives: at the highest dose activity change, negative = inhibition, usual class: inhibitors; 360,000 compounds, 6.9% hits; AID 588342;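 also: plate controls were vehicle for no effect and reference inhibitor for full effect; nearly all actives have a fitted effect of over 55% in size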
Target sequence (P08659 whole entry, looked up): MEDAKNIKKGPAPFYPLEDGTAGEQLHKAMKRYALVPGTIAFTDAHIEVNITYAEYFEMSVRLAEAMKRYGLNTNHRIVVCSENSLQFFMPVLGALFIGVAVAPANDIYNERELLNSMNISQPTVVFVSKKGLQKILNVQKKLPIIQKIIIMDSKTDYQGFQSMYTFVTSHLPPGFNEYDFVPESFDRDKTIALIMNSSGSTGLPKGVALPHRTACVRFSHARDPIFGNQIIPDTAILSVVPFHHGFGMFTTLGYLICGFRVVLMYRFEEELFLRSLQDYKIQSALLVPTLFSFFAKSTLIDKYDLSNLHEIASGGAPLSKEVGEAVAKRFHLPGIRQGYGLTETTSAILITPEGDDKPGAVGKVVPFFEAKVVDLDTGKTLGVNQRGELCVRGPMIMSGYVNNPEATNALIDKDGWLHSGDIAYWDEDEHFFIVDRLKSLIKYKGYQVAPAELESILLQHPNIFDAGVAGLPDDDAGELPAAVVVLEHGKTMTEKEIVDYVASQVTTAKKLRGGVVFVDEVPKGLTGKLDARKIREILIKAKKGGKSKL
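Purified P. pyralis luciferase (10nM final) with 10uM D-luciferin and 10uM ATP (Km levels) in 50mM Tris acetate pH 7.5, 10mM Mg acetate, 0.01% Tween-20, 0.05% BSA; qHTS 6-point titration, ~60 µM downward; luminescence read.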
SMN2 splice up – enhancers of SMN2 splice variant expression; Potency, µM (doses to about 46.1 µM), for inactives: top-dose activity change, positive = activation, actives largely listed as activators; AID 1458; 210,000 compounds, 2.8% hits; HEK293 SMN2-luciferase splicing reporter, luminescence, 30-36 h; also: % of control where 0% means no effect; nearly all actives have a fitted effect of over 55% in size
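HEK293 cells carry an SMN2 minigene-luciferase reporter in which exon 7 inclusion puts luciferase in frame. Cells were seeded at 2000 cells/well, attached for 10-12 hours, then exposed to compounds for 30-36 hours at 37C before ONE-Glo luminescence.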
Luc counter – Kinase-Glo luciferase inhibition (counter-screen) | Kinase-Glo luciferase, ATP luminescence, 8 min | Potency, µM (titrated, usually from 38.3 µM), without a hit: top-dose activity change, negative = inhibition, actives largely listed as inhibitors | 200,000 compounds, 0.28% hits | AID 1379; also: % is scaled to controls: 0 for no effect and ±100 for the full control effect; nearly all actives have a fitted effect of over 60% in size
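Substrate mix (final 50 mM imidazole pH 7.2, 50 mM KCl, 7 mM MgCl2, 10 uM ATP, 0.01% Tween 20, 0.05% BSA) plus pin-tool compound, then Kinase-Glo detection mix; 8 min ambient, luminescence read.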
An asterisk follows results filed as active; ? = inconclusive; / = no result given; [ ] = dose if it differs, or a comment. An excerpt weighted towards active compounds, which were near 7.5% of everything screened. Calls follow the shape of the dose curve; as a rule, active = well fitted curve in the direction sought with a large enough effect; inconclusive = small, poorly fitted or top-dose-only effect, or another doubt; inactive = no such curve, though single readings can be large; an effect the other way counts as inactive or inconclusive. Potency is read from the fitted curve at half-maximal effect.

SMILES	Rab9 promoter act	ELG1 genotoxic	NPC1 prom act	FLuc counter	SMN2 splice up	Luc counter
COc1cccc(C(=O)Nc2sc3c(c2C#N)CCN(C(C)=O)C3)c1	0.2%	?	-27.4%	15.1µM*	-26.5%	2.5%
Cc1ccc(C(=O)N/N=C/c2cccc(OC(=O)/C=C/c3ccco3)c2)cn1	-0.9%	9.1%	1.7%	12µM*	/	-2.4%
CCn1cc(/C=C(\NC(=O)c2cc(OC)c(OC)c(OC)c2)C(=O)NCCCn2ccnc2)c2ccccc21	/	/	/	-3.3%	9.9%	/
Cn1cc(S(=O)(=O)c2ccc(Cl)cc2)c(=O)c2cc(F)c(N3CCOCC3)cc21	/	/	/	0.1%	/	/
O=C(Nc1cnc2ccccc2c1)N1CCCCC1	1.26µM*	?	1.26µM*	9.53µM*	14.1µM*	-6.2%
COc1ccc(C2=NN(C(=O)c3ccco3)C(c3ccco3)C2)cc1OC (stereo not drawn)	3.1%	-5.1%	-1.4%	15.1µM*	/	/
COC(=O)c1ccccc1NC(=O)c1ccc(CN2CC(=O)N3CCCCC3C2=O)cc1 (stereo not drawn)	/	/	/	2.6%	/	/
COc1ccc(/C=C/c2ccncc2)cc1	2.82µM*	?	3.55µM*	12µM*	?	-6.6%
COc1cccc(Cc2nc3ccccc3nc2SCC(=O)NCc2ccc(C)cc2)c1	/	/	/	-1.8%	/	/
CCOC(=O)C(=NC1CCS(=O)(=O)C1)NNc1ccccc1Cl (stereo not drawn)	1.0%	2.5%	1.5%	16.9µM*	/	/
O=C(O)CSc1nc(-c2ccc(Cl)cc2)nc2c1oc1ccccc12	0.1%	-2.6%	-1.7%	?	12.2%	0.2%
Nc1cccc(NC(=O)c2cccs2)c1	21.3%	-0.6%	10.2%	-15.6%	?	1.2%
Cc1cccc(S(=O)(=O)c2cn(C)c3cc(N4CCN(c5ccccc5)CC4)c(F)cc3c2=O)c1	/	/	/	-3.2%	/	/
COc1ccc(-c2cc3nc(-c4ccc(Br)cc4)cc(C(F)(F)F)n3n2)cc1	/	/	/	2.4%	10.3%	/
CC1=CN2C(=N)/C(=C/c3ccc(C)o3)C(=O)N=C2S1	0.794µM*	?	1.58µM*	1.2µM*	2.82µM*	-8.4%
S=c1[nH]c(-c2ccccc2)cn1/N=C/c1ccc(Br)cc1	?	-8.6%	15.5%	?	/	-1.4%
O=C(CNC(=O)c1ccc(Br)o1)Nc1ccc(F)c(S(=O)(=O)N2CCOCC2)c1	-2.0%	-0.3%	0.1%	-6.0%	/	/
Nc1ccc(-c2nc3ccc(N)cc3o2)cc1	?	20.6µM*	?	1.51µM*	?	?
Cc1cccc(NC(=O)CSCC(=O)Nc2cc(Cl)ccc2N2CCN(C)CC2)c1	3.8%	-0.1%	1.7%	1.6%	/	/
CCOC(=O)Cn1cc(Cl)cc(C(=O)Nc2ccccc2)c1=O	-1.9%[1.84 µM]	5.5%	-3.7%	16.9µM*	/	/
Cc1ccc(C(=O)OCCc2c(C)[nH]n(-c3ccccc3)c2=O)cc1	1.9%	-0.1%	-4.0%	13.5µM*	-21.7%	-0.2%
C/C(=N/NC(=O)c1cnccn1)c1ccncc1	16.0%	4.0%	0.1%	-4.0%	1.8%	-1.2%
O=C(Nc1nc2ccc(F)cc2s1)C1CCCO1 (stereo not drawn)	2.24µM*	?	1.12µM*	6.75µM*	15.8µM*	-8.4%
COc1ccc(Cl)c2c1[nH]c1nc(SCc3cccnc3)nnc12	-2.6%	13.8%	2.1%	0.7%	1.4%	-4.0%
Cc1ccc(-c2nc3sccn3c2Nc2ccccc2C)cc1	/	/	/	?	-4.7%	/
SMILES	Rab9 promoter act	ELG1 genotoxic	NPC1 prom act	FLuc counter	SMN2 splice up	Luc counter
CCc1ccc(C2=NN(C(C)=O)C(c3ccco3)C2)cc1 (stereo not drawn)	1.78µM*	16.4µM*	3.55µM*	8.49µM*	12.6µM*	?
COc1ccc(CC(=O)NCCc2csc(-c3cccc(C)c3)n2)cc1	/	/	/	-15.8%	/	/
O=C(N/N=C/c1ccsc1)c1cc(-c2cccs2)nc2ccccc12	-5.0%	-4.0%	-12.0%	9.53µM*	?	-4.2%
Cc1cc(C(=O)COC(=O)c2nc3nccc(C)n3n2)c(C)n1CC1CCCO1 (stereo not drawn)	-6.0%	1.6%	7.7%	-16.2%	-21.1%	0.9%
Nc1ncnc2c1ncn2[C@@H]1O[C@H](COP(=O)(O)OP(=O)(O)OP(=O)(O)OP(=O)(O)OC[C@@H]2O[C@H](n3cnc4c(N)ncnc43)[C@@H](O)[C@@H]2O)[C@H](O)[C@H]1O	/	/	/	/	2.1%	4.47µM*
CCC1CCCCN1C(=O)CSc1nnc(-c2ccc(OC)c(OC)c2)o1 (stereo not drawn)	/	/	/	-3.2%	-3.5%	/
COc1ccc(-c2csc(Nc3ccc(S(N)(=O)=O)cc3)n2)cc1OC	-1.5%	-14.2%	-12.3%	-16.5%	/	/
COCC(C)n1c(C)cc(C(=O)COC(=O)c2ccc3c(c2)NC(=O)CS3)c1C (stereo not drawn)	-1.3%	-3.7%	0.9%	?	-25.4%	0.5%
COc1ccc(/C=N/N=C/c2ccc(OC)c(OC)c2)cc1OC	-1.0%	-0.3%	0.5%	-0.7%	1.7%	1.5%
COc1ccccc1C(=O)NNC(=O)c1ccccc1F	29.1%	?	?	15.1µM*	25.1µM*	-20.5%

Compound activity: PubChem BioAssay, National Center for Advancing Translational Sciences (NCATS)
